# Unmarked numbers belong to inactive results. The rule behind the calls is not given here.
# Assay: DNA binding via dye displacement – biochemical, fluorescence, dose response, counter-screen for HCV NS3 helicase inhibitor project, late-stage follow-up (AID 2476)
# Details: DNA fluorescent intercalator displacement
row,SMILES,IC50 [µM]
1,CCCCCOc1ccc(C2C(C(=O)c3ccc(C)o3)=C(O)C(=O)N2c2cc(C)on2)cc1 (configuration not stated),> 79.4
2,COc1ccc(C=NNC(=O)c2cc(O)c(O)c(O)c2)cc1COc1ccc(C(=O)OCC(C)C)cc1,> 79.4
3,COc1cccc(-n2c(SCc3cc(=O)oc4cc(O)c(O)cc34)nc3ccccc3c2=O)c1,> 79.4
4,Cc1ccc(C(=O)C2=C(O)C(=O)N(Cc3ccco3)C2c2cccc(Cl)c2)o1 (configuration not stated),> 79.4
5,COc1cc(C2C(C(=O)c3ccc(C)o3)=C(O)C(=O)N2c2cc(C)on2)ccc1OCc1ccccc1 (configuration not stated),> 79.4
6,CCOc1cccc(C2C(C(=O)c3ccc(C)o3)=C(O)C(=O)N2Cc2ccccc2)c1 (configuration not stated),> 79.4
7,Cc1cc(N2C(=O)C(O)=C(C(=O)c3ccc(C)o3)C2c2ccc(OCc3ccccc3)cc2)no1 (configuration not stated),> 79.4

# — PubChem BioAssay AID2476 (The Scripps Research Institute Molecular Screening Center, 2010)
